Data from article PMC7862700, “An all-to-all approach to the identification of sequence-specific readers for epigenetic DNA modifications on cytosine”.

How the values were obtained:
Assay in all cases: DAPPL (digital affinity profiling via proximity ligation, sequencing); 10 mM Tris-HCl pH 7.5, 50 mM NaCl, 1 mM DTT, 4% glycerol, room temperature, 30 min; GST-TFs on glutathione beads, 16-mer random dsDNA library, 0.1% formaldehyde crosslink after washing; high values mean tight binding
Conditions in all cases: protein: recombinant; tags: N-terminal GST; dsDNA, one strand shown
[1] = target: T1, ERF (Homo sapiens, UniProt P50548 1-548)
T1 sequence: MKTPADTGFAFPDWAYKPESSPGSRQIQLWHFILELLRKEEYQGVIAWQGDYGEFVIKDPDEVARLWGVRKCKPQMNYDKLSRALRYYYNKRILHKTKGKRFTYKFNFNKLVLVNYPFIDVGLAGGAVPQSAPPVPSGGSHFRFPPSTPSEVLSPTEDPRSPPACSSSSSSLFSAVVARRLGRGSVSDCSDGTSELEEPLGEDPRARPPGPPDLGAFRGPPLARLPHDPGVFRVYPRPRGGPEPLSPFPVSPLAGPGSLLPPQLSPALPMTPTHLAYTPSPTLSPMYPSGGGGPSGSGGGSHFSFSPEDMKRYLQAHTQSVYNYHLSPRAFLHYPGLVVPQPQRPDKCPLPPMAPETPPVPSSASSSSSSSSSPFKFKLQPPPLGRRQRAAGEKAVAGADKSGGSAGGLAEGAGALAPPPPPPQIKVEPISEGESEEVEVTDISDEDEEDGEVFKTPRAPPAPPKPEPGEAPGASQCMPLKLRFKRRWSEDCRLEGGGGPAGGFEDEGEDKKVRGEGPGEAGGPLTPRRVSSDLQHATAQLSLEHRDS
Method in brief: (§1)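 Binding signal is each hexamer's read frequency for a factor divided by its frequency in the tag-only sample. The factors were GST-fused human transcription factors from yeast, captured on glutathione beads, DNA-barcoded and pooled with that sample. Pools were incubated with 200 nmole of a random double-stranded 16-mer DNA library in Tris/NaCl/DTT/glycerol buffer at room temperature for 30 min, then washed, crosslinked with 0.1% formaldehyde, proximity-ligated with BsaI/T4 ligase (1 h, 37 °C), PCR-amplified and sequenced on an Illumina NextSeq500.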

[2] = target: T2, ETV3L (Homo sapiens, UniProt Q6ZN32 1-361)
T2 sequence: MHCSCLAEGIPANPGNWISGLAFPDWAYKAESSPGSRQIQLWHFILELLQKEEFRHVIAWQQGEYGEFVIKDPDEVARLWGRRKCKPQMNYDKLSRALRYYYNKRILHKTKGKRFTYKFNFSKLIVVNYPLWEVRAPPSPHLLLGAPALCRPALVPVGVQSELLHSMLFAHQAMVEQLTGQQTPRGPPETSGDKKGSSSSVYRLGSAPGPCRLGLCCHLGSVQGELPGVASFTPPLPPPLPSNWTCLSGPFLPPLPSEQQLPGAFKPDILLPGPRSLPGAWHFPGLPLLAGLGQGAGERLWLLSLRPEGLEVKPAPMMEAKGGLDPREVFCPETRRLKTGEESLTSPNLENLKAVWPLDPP
Method in brief: as §1

[3] = target: T3, ETS2 (Homo sapiens, UniProt P15036 1-469)
T3 sequence: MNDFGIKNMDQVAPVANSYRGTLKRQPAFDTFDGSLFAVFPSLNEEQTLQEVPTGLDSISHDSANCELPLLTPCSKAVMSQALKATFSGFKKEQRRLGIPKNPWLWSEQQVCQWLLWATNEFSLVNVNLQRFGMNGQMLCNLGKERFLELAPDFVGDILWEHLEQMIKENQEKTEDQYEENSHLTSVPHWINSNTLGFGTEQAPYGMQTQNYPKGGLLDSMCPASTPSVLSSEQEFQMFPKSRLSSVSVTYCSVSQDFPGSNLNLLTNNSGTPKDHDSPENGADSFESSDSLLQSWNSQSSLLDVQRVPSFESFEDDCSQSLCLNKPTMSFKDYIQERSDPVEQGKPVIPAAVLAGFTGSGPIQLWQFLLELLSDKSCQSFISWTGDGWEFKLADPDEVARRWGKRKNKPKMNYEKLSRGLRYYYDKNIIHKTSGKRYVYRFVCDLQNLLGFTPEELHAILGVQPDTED
Method in brief: as §1

[4] = target: T4, SPDEF (Homo sapiens, UniProt O95238 1-335)
T4 sequence: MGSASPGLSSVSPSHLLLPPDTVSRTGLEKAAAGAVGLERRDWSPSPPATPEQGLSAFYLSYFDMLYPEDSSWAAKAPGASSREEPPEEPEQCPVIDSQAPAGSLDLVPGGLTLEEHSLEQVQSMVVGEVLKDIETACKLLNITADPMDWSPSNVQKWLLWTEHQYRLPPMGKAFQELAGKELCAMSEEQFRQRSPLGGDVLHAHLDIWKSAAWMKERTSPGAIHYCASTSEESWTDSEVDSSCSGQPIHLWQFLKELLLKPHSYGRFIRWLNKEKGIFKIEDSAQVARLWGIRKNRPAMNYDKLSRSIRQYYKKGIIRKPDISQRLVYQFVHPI
Method in brief: as §1

[5] = target: T5, ETV7 (Homo sapiens, UniProt Q9Y603 1-341)
T5 sequence: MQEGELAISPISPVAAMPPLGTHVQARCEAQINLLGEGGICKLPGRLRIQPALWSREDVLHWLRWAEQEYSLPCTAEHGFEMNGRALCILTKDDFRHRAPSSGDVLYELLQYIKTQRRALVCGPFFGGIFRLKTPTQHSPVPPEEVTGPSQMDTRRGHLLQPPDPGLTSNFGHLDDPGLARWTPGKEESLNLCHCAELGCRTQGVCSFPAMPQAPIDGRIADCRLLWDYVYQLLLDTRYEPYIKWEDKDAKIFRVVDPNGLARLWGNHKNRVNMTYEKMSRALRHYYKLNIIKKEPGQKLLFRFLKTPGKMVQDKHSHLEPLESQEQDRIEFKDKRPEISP
Method in brief: as §1

[6] = target: T6, ELF5 (Homo sapiens, UniProt Q9UKW6-2 1-255)
T6 sequence: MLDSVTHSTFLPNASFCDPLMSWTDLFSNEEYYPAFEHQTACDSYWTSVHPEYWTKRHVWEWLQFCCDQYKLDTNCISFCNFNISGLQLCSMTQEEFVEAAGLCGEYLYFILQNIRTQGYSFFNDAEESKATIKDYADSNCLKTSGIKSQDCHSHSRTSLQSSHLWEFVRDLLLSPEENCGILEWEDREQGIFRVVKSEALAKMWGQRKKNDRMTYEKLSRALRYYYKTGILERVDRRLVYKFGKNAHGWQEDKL
Method in brief: as §1

[7] = target: T7, ETV3 (Homo sapiens, UniProt P41162-2 1-143)
T7 sequence: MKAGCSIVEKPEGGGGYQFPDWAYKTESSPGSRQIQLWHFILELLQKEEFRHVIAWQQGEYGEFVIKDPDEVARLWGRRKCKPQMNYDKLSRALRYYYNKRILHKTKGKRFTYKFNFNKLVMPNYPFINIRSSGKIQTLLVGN
Method in brief: as §1

[8] = target: ETV6 (Homo sapiens, UniProt P41212 1-452)
Method in brief: as §1

Sequence of ETV6 (P41212 whole entry): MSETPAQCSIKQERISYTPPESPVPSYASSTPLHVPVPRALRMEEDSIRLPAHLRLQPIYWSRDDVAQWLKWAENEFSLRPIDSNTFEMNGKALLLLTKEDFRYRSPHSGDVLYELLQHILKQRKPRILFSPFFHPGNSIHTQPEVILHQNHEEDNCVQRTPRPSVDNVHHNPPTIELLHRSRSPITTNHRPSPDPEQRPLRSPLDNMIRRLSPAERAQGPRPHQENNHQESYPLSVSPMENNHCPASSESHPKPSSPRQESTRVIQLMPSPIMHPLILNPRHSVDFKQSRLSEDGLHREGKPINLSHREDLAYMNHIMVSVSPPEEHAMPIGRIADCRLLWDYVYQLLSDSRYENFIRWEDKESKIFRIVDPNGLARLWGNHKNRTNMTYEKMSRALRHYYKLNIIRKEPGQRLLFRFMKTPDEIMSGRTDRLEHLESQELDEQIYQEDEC

Row | Sequence | binding signal [1] | binding signal [2] | binding signal [3] | binding signal [4] | binding signal [5] | binding signal [6] | binding signal [7] | binding signal [8]
1 | TCTATC | 1.37 fold enrichment (6-mer frequency, TF over GST control) | 1.27 fold enrichment (6-mer frequency, TF over GST control) | 1.16 fold enrichment (6-mer frequency, TF over GST control) | 1.27 fold enrichment (6-mer frequency, TF over GST control) | 1.27 fold enrichment (6-mer frequency, TF over GST control) | 1.24 fold enrichment (6-mer frequency, TF over GST control) | 1.2 fold enrichment (6-mer frequency, TF over GST control) | 1.32 fold enrichment (6-mer frequency, TF over GST control)
2 | TTTCAC | 1.44 fold enrichment (6-mer frequency, TF over GST control) | 1.36 fold enrichment (6-mer frequency, TF over GST control) | 1.32 fold enrichment (6-mer frequency, TF over GST control) | 1.33 fold enrichment (6-mer frequency, TF over GST control) | 1.4 fold enrichment (6-mer frequency, TF over GST control) | 1.42 fold enrichment (6-mer frequency, TF over GST control) | 1.32 fold enrichment (6-mer frequency, TF over GST control) | 1.3 fold enrichment (6-mer frequency, TF over GST control)
3 | CTTTGT | 1.3 fold enrichment (6-mer frequency, TF over GST control) | 1.41 fold enrichment (6-mer frequency, TF over GST control) | 1.24 fold enrichment (6-mer frequency, TF over GST control) | 1.21 fold enrichment (6-mer frequency, TF over GST control) | 1.36 fold enrichment (6-mer frequency, TF over GST control) | 1.24 fold enrichment (6-mer frequency, TF over GST control) | 1.32 fold enrichment (6-mer frequency, TF over GST control) | 1.31 fold enrichment (6-mer frequency, TF over GST control)
4 | CTAACA | 1.29 fold enrichment (6-mer frequency, TF over GST control) | 1.22 fold enrichment (6-mer frequency, TF over GST control) | 1.21 fold enrichment (6-mer frequency, TF over GST control) | 1.29 fold enrichment (6-mer frequency, TF over GST control) | 1.16 fold enrichment (6-mer frequency, TF over GST control) | 1.15 fold enrichment (6-mer frequency, TF over GST control) | 1.14 fold enrichment (6-mer frequency, TF over GST control) | 1.18 fold enrichment (6-mer frequency, TF over GST control)
5 | TACTGT | 1.2 fold enrichment (6-mer frequency, TF over GST control) | 1.15 fold enrichment (6-mer frequency, TF over GST control) | 1.16 fold enrichment (6-mer frequency, TF over GST control) | 1.11 fold enrichment (6-mer frequency, TF over GST control) | 1.04 fold enrichment (6-mer frequency, TF over GST control) | 1.14 fold enrichment (6-mer frequency, TF over GST control) | 1.13 fold enrichment (6-mer frequency, TF over GST control) | 1.1 fold enrichment (6-mer frequency, TF over GST control)
6 | AATTGC | 1.43 fold enrichment (6-mer frequency, TF over GST control) | 1.35 fold enrichment (6-mer frequency, TF over GST control) | 1.37 fold enrichment (6-mer frequency, TF over GST control) | 1.27 fold enrichment (6-mer frequency, TF over GST control) | 1.38 fold enrichment (6-mer frequency, TF over GST control) | 1.38 fold enrichment (6-mer frequency, TF over GST control) | 1.35 fold enrichment (6-mer frequency, TF over GST control) | 1.43 fold enrichment (6-mer frequency, TF over GST control)
7 | AAAAAT | 1.35 fold enrichment (6-mer frequency, TF over GST control) | 1.34 fold enrichment (6-mer frequency, TF over GST control) | 1.3 fold enrichment (6-mer frequency, TF over GST control) | 1.21 fold enrichment (6-mer frequency, TF over GST control) | 1.34 fold enrichment (6-mer frequency, TF over GST control) | 1.3 fold enrichment (6-mer frequency, TF over GST control) | 1.29 fold enrichment (6-mer frequency, TF over GST control) | 1.35 fold enrichment (6-mer frequency, TF over GST control)
8 | TATTGG | 1.2 fold enrichment (6-mer frequency, TF over GST control) | 1.18 fold enrichment (6-mer frequency, TF over GST control) | 1.23 fold enrichment (6-mer frequency, TF over GST control) | 1.23 fold enrichment (6-mer frequency, TF over GST control) | 1.19 fold enrichment (6-mer frequency, TF over GST control) | 1.1 fold enrichment (6-mer frequency, TF over GST control) | 1.17 fold enrichment (6-mer frequency, TF over GST control) | 1.21 fold enrichment (6-mer frequency, TF over GST control)
9 | CTCTGT | 1.5 fold enrichment (6-mer frequency, TF over GST control) | 1.33 fold enrichment (6-mer frequency, TF over GST control) | 1.5 fold enrichment (6-mer frequency, TF over GST control) | 1.45 fold enrichment (6-mer frequency, TF over GST control) | 1.43 fold enrichment (6-mer frequency, TF over GST control) | 1.37 fold enrichment (6-mer frequency, TF over GST control) | 1.43 fold enrichment (6-mer frequency, TF over GST control) | 1.44 fold enrichment (6-mer frequency, TF over GST control)
10 | ATTGAC | 1.24 fold enrichment (6-mer frequency, TF over GST control) | 1.26 fold enrichment (6-mer frequency, TF over GST control) | 1.36 fold enrichment (6-mer frequency, TF over GST control) | 1.12 fold enrichment (6-mer frequency, TF over GST control) | 1.25 fold enrichment (6-mer frequency, TF over GST control) | 1.19 fold enrichment (6-mer frequency, TF over GST control) | 1.21 fold enrichment (6-mer frequency, TF over GST control) | 1.23 fold enrichment (6-mer frequency, TF over GST control)
11 | GATGCT | 1.3 fold enrichment (6-mer frequency, TF over GST control) | 1.28 fold enrichment (6-mer frequency, TF over GST control) | 1.25 fold enrichment (6-mer frequency, TF over GST control) | 1.2 fold enrichment (6-mer frequency, TF over GST control) | 1.29 fold enrichment (6-mer frequency, TF over GST control) | 1.21 fold enrichment (6-mer frequency, TF over GST control) | 1.29 fold enrichment (6-mer frequency, TF over GST control) | 1.16 fold enrichment (6-mer frequency, TF over GST control)
12 | TTCCTT | 1.77 fold enrichment (6-mer frequency, TF over GST control) | 1.91 fold enrichment (6-mer frequency, TF over GST control) | 1.94 fold enrichment (6-mer frequency, TF over GST control) | 1.77 fold enrichment (6-mer frequency, TF over GST control) | 1.92 fold enrichment (6-mer frequency, TF over GST control) | 3.67 fold enrichment (6-mer frequency, TF over GST control) | 2.13 fold enrichment (6-mer frequency, TF over GST control) | 2.1 fold enrichment (6-mer frequency, TF over GST control)
13 | TCTCAC | 1.44 fold enrichment (6-mer frequency, TF over GST control) | 1.33 fold enrichment (6-mer frequency, TF over GST control) | 1.35 fold enrichment (6-mer frequency, TF over GST control) | 1.23 fold enrichment (6-mer frequency, TF over GST control) | 1.24 fold enrichment (6-mer frequency, TF over GST control) | 1.37 fold enrichment (6-mer frequency, TF over GST control) | 1.34 fold enrichment (6-mer frequency, TF over GST control) | 1.32 fold enrichment (6-mer frequency, TF over GST control)
14 | TGAACA | 1.27 fold enrichment (6-mer frequency, TF over GST control) | 1.31 fold enrichment (6-mer frequency, TF over GST control) | 1.18 fold enrichment (6-mer frequency, TF over GST control) | 1.22 fold enrichment (6-mer frequency, TF over GST control) | 1.21 fold enrichment (6-mer frequency, TF over GST control) | 1.26 fold enrichment (6-mer frequency, TF over GST control) | 1.25 fold enrichment (6-mer frequency, TF over GST control) | 1.21 fold enrichment (6-mer frequency, TF over GST control)
15 | CTCTAT | 1.22 fold enrichment (6-mer frequency, TF over GST control) | 1.14 fold enrichment (6-mer frequency, TF over GST control) | 1.16 fold enrichment (6-mer frequency, TF over GST control) | 1.16 fold enrichment (6-mer frequency, TF over GST control) | 1.18 fold enrichment (6-mer frequency, TF over GST control) | 1.14 fold enrichment (6-mer frequency, TF over GST control) | 1.08 fold enrichment (6-mer frequency, TF over GST control) | 1.06 fold enrichment (6-mer frequency, TF over GST control)
